Experimental findings from paper PMC7862700, “An all-to-all approach to the identification of sequence-specific readers for epigenetic DNA modifications on cytosine” are described below.

Holding throughout (assay): DAPPL (digital affinity profiling via proximity ligation, sequencing); 10 mM Tris-HCl pH 7.5, 50 mM NaCl, 1 mM DTT, 4% glycerol, room temperature, 30 min; GST-TFs on glutathione beads, 16-mer random dsDNA library, 0.1% formaldehyde crosslink after washing; high values mean tight binding
What all share (settings): protein: recombinant; tags: N-terminal GST; dsDNA, one strand shown

In one assay the target is T1, FLI1 (Homo sapiens, UniProt Q01543 1-452).
T1 sequence: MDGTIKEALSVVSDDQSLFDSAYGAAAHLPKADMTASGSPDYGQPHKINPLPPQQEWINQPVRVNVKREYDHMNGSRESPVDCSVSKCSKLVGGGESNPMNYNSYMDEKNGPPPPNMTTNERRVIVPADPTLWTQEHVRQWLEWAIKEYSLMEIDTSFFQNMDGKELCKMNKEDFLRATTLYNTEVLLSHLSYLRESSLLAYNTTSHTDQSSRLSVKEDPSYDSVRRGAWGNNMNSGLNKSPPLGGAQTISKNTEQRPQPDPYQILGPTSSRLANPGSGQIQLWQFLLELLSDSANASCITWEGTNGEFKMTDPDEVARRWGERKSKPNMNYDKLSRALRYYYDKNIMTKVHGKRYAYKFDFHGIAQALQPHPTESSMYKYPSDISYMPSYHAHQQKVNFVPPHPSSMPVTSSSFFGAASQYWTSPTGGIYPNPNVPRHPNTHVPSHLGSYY
Put shortly: (§1)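 Sequencing on an Illumina NextSeq500 followed washing, crosslinking with 0.1% formaldehyde, proximity ligation (BsaI/T4 ligase, 1 h, 37 °C) and PCR amplification of pools that had been incubated for 30 min at room temperature with 200 nmole of a random double-stranded 16-mer DNA library in Tris/NaCl/DTT/glycerol buffer. Each pool held DNA-barcoded human transcription factors, expressed in yeast as GST fusions and captured on glutathione beads, plus a tag-only sample. Binding signal is a hexamer's read frequency for a factor divided by its frequency in the tag-only sample.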

The next assay addresses T2, ELK1 (Homo sapiens, UniProt P19419 1-428).
T2 sequence: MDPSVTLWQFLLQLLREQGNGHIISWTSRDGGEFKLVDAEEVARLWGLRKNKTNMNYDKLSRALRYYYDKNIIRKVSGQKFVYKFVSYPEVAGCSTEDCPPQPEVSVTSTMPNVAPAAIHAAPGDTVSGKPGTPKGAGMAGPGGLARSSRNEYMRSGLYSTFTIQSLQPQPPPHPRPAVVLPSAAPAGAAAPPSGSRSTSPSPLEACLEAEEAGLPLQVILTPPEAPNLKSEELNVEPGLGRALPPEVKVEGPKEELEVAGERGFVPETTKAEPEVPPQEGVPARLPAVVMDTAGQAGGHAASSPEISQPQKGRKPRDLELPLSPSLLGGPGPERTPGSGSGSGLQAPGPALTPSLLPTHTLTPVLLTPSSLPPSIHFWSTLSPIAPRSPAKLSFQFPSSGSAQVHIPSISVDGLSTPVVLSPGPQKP
Put shortly: as §1

The target in the next assay is T3, GABPA (Homo sapiens, UniProt Q06546 1-454).
T3 sequence: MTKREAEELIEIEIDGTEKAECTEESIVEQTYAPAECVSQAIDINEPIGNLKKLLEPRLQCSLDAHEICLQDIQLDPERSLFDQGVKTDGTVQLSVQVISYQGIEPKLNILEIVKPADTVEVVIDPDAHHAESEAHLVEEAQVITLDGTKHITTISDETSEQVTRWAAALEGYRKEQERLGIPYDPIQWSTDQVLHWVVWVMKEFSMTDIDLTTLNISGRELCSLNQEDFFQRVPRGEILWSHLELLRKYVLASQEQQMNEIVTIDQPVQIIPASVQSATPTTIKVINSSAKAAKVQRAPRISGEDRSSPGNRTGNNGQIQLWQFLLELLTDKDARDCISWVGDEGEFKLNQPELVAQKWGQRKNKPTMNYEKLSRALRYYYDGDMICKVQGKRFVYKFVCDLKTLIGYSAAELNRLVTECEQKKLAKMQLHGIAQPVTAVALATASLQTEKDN
Put shortly: as §1

The next assay has as its target T4, ERG (Homo sapiens, UniProt P11308 1-479).
T4 sequence: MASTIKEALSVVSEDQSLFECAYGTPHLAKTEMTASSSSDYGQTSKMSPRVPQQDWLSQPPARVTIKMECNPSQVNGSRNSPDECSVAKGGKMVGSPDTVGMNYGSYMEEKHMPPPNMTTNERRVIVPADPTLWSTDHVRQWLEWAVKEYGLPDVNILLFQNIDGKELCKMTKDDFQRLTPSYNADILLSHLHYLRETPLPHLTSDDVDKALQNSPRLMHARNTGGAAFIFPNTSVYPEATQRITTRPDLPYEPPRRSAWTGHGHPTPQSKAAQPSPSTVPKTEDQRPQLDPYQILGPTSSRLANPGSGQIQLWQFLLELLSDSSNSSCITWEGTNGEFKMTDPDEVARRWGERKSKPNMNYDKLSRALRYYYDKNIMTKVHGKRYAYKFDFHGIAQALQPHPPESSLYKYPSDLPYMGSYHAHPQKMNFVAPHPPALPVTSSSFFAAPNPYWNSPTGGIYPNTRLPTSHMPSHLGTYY
Put shortly: as §1

Another assay deals with ELF1 (Homo sapiens, UniProt P32519 1-619). Put shortly:
as §1

The next assay concerns the target T5, EHF (Homo sapiens, UniProt Q9NZC4 1-300).
T5 sequence: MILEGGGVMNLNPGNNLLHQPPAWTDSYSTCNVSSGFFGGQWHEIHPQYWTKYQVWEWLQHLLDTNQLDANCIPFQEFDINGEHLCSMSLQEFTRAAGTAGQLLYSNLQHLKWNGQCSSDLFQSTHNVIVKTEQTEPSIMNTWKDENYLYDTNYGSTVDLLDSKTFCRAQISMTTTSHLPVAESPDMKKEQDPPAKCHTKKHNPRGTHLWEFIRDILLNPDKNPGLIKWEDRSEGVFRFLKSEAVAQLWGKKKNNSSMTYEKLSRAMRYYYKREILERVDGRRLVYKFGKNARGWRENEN
Put shortly:
as §1

The target of a further assay is SPI1 (Homo sapiens, UniProt P17947 1-270). Put shortly: as §1
For another assay, the target named is SPIB (Homo sapiens, UniProt Q01892 1-262). Put shortly: as §1
The next assay has as its target T6, ELK3 (Homo sapiens, UniProt P41970 1-407).
T6 sequence: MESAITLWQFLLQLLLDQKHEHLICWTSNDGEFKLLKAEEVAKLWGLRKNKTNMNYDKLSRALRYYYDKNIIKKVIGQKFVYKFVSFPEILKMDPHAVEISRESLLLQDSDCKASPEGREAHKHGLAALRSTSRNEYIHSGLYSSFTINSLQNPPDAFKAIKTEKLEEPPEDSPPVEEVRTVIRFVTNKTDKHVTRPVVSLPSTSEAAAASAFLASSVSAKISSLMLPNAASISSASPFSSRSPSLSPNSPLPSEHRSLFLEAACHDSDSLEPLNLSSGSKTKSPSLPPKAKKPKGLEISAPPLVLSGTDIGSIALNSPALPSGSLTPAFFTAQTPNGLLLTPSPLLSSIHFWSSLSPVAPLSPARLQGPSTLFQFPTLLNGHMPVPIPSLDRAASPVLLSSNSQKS
Put shortly:
as §1

The target in another assay is T7, FEV (Homo sapiens, UniProt Q99581 1-238).
T7 sequence: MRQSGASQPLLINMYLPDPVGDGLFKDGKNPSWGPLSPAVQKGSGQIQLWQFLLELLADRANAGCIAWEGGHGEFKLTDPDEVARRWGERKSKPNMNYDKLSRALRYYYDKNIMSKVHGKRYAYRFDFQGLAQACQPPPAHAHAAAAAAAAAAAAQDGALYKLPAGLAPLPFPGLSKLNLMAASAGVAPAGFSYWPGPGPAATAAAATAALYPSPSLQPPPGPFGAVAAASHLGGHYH
Put shortly: as §1

Another assay concerns the target ETV5 (Homo sapiens, UniProt P41161 1-510). Put shortly: as §1
In a further assay the target is T8, SPIC (Homo sapiens, UniProt Q8N5J4 1-248).
T8 sequence: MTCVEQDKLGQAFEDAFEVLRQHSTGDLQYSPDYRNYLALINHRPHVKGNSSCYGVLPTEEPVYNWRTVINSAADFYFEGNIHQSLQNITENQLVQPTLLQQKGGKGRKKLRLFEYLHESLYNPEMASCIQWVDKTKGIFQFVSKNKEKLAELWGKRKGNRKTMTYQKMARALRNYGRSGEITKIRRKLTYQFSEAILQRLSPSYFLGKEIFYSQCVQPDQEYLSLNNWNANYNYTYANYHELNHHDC
Put shortly: as §1

For another assay, the target named is ELF4 (Homo sapiens, UniProt Q99607 1-663). Put shortly:
as §1

Another assay addresses T9, ELK4 (Homo sapiens, UniProt P28324-2 1-405).
T9 sequence: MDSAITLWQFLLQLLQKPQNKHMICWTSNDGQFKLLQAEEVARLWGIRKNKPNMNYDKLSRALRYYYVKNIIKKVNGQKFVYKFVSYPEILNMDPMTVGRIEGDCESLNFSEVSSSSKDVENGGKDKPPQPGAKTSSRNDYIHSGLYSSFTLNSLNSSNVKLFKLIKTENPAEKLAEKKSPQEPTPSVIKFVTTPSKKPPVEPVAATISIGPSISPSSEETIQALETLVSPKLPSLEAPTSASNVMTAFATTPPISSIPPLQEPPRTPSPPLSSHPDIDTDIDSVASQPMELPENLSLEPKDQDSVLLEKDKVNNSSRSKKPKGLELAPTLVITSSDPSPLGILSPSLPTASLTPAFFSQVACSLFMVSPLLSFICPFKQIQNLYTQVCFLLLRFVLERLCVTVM
Put shortly: as §1

The next assay deals with T10, ETV2 (Homo sapiens, UniProt O00321 1-342).
T10 sequence: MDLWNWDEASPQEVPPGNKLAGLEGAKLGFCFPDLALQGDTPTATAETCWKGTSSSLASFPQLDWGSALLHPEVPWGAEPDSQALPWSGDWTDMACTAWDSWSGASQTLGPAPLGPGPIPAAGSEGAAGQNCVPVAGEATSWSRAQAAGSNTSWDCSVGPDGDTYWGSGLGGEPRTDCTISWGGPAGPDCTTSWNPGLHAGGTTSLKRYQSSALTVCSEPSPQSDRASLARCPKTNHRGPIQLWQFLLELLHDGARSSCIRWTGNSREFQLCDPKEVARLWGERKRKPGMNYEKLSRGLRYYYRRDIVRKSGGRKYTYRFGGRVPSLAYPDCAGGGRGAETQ
Put shortly:
as §1

Another assay addresses T11, ELF3 (Homo sapiens, UniProt P78545 1-371).
T11 sequence: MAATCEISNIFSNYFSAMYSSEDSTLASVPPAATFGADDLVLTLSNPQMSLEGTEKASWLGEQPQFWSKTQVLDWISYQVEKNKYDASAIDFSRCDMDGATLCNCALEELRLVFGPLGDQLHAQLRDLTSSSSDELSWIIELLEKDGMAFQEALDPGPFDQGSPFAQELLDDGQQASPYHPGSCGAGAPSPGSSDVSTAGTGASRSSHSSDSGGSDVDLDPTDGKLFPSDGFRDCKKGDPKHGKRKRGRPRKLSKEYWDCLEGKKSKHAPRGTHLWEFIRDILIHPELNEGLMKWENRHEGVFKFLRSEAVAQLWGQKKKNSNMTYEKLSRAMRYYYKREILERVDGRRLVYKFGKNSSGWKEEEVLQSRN
Put shortly:
as §1

The next assay deals with ETV1 (Homo sapiens, UniProt P50549 1-477). Put shortly:
as §1

Chain of ETV5 (P41161 whole entry): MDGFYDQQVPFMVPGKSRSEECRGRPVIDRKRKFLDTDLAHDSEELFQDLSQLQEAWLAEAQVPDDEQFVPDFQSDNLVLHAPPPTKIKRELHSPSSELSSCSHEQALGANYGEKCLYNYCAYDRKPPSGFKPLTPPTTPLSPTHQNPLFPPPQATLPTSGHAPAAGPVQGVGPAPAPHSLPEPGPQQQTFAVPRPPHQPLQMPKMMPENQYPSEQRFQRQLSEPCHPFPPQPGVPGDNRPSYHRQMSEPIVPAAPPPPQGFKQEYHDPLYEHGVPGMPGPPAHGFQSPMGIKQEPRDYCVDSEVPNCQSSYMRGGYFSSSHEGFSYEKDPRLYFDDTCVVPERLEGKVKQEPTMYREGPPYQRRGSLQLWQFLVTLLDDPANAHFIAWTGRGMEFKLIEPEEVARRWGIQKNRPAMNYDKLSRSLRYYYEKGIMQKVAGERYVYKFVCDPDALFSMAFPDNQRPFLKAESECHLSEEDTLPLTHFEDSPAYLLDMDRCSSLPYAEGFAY
Chain of ELF1 (P32519 whole entry): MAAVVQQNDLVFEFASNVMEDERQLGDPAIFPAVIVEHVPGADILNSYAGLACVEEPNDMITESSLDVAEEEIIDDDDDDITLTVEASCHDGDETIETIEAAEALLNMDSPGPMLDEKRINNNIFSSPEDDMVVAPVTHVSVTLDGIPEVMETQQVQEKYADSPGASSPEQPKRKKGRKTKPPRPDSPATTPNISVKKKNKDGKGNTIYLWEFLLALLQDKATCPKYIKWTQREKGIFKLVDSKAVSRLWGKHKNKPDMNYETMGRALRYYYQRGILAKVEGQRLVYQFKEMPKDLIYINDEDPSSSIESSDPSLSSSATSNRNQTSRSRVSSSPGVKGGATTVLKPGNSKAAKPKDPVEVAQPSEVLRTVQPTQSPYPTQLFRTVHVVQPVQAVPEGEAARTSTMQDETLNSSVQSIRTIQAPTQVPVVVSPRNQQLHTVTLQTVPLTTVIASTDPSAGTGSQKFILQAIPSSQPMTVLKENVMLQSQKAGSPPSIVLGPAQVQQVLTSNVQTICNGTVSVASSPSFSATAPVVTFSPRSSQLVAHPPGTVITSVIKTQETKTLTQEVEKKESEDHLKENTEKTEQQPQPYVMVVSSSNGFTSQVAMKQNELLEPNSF
Chain of ETV1 (P50549 whole entry): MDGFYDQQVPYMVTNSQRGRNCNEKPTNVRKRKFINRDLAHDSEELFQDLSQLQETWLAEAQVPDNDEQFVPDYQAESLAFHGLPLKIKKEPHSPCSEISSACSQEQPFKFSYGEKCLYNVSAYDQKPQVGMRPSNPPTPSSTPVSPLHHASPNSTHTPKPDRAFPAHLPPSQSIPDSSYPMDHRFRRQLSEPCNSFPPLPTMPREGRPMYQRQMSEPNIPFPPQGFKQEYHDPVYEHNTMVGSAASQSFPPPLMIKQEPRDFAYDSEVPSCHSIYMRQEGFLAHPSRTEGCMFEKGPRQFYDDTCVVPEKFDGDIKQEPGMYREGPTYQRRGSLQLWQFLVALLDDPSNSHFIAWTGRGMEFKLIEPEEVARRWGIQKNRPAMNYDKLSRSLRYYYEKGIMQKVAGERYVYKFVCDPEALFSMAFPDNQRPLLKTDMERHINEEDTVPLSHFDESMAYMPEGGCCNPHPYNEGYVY
Chain of ELF4 (Q99607 whole entry): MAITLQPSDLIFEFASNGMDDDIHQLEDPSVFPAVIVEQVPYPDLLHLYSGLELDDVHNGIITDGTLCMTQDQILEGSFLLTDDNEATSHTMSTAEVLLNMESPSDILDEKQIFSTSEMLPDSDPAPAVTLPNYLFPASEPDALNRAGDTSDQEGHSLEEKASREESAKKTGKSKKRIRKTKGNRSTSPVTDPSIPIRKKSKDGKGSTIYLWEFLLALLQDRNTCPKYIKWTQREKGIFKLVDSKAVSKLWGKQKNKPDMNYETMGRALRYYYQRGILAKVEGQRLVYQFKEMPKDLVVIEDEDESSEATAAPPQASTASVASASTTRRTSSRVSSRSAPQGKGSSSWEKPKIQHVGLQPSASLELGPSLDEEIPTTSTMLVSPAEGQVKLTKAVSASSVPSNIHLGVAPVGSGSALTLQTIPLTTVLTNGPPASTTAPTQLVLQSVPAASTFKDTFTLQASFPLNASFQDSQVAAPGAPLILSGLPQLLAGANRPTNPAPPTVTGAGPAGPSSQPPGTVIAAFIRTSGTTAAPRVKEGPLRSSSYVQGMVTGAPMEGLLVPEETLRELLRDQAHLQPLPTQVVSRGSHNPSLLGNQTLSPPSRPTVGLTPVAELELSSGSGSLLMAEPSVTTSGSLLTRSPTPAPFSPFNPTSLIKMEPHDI
Chain of SPIB (Q01892 whole entry): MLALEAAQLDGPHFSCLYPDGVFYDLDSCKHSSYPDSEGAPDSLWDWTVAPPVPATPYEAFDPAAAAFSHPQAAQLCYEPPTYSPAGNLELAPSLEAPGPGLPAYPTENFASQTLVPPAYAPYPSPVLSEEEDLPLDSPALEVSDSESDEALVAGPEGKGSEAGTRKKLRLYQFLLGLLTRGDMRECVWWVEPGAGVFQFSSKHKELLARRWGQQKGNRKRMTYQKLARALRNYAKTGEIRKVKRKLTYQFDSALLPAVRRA

As to CTGCGT, the binding signal was 1.12 fold enrichment (6-mer frequency, TF over GST control) in the assay with FLI1; 1.15 fold enrichment (6-mer frequency, TF over GST control) in the assay with ELK1; 1.16 fold enrichment (6-mer frequency, TF over GST control) with GABPA; 1.13 fold enrichment (6-mer frequency, TF over GST control) in the assay with ERG; 1.17 fold enrichment (6-mer frequency, TF over GST control) with ELF1; 1.18 fold enrichment (6-mer frequency, TF over GST control) with EHF. In addition, the binding signal in the assay with SPI1 was 1.16 fold enrichment (6-mer frequency, TF over GST control); with SPIB it was 1.12 fold enrichment (6-mer frequency, TF over GST control); in the assay with ELK3 it was 1.24 fold enrichment (6-mer frequency, TF over GST control); with FEV it was 1.07 fold enrichment (6-mer frequency, TF over GST control); in the assay with ETV5, 1.09 fold enrichment (6-mer frequency, TF over GST control); with SPIC, 1.31 fold enrichment (6-mer frequency, TF over GST control). Besides, the binding signal in the assay with ELF4 is 1.09 fold enrichment (6-mer frequency, TF over GST control); in the assay with ELK4, 1.3 fold enrichment (6-mer frequency, TF over GST control); with ETV2 it was 1.09 fold enrichment (6-mer frequency, TF over GST control); in the assay with ELF3, 1.07 fold enrichment (6-mer frequency, TF over GST control); in the assay with ETV1, 1.11 fold enrichment (6-mer frequency, TF over GST control).
